Screening results: PubChem, several laboratories
Shown are actives, neighbours in structure and some others; about 2.9% of the full set was active somewhere.
Peg3 prom inh: Peg3 promoter-driven luciferase inhibitors, primary screen, cell-based, HeLa, luciferase luminescence | HeLa PEG-Prom luciferase reporter, overnight | inhibition, % at 20 µM | hit rate 1.7% among 360,000;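 active = inhibition of at least 50% at 20 µM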
Shn3 3UTR inh: reduction of Shn3 3'UTR firefly luciferase signal, primary screen, Schnurri-3 inhibitor project, cell-based, Clone20 osteoblasts, set 2; Clone20 osteoblast Shn3 3'UTR firefly luciferase, 24 h; inhibition, % at 12.5 µM; hit rate 0.52% among 360,000;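 active = mean inhibition of at least 75% with every replicate also reaching 75%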;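 also: 0% = median of neutral control wells and 100% = pilot-screen positive control compound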
CF NFkB inh: inhibitors of PAF-induced NF-kB signaling, primary screen, cell-based, GFP fluorescence, uHTS. KKLEB NF-kB-GFP reporter, GFP fluorescence overnight. inhibition, % at 5 µM. hit rate 0.86% among 360,000. AID 588850, 2011;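 active = at least 50% inhibition at 5 µM, scaled per plate between neutral and stimulator controls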;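 also: PAF is a Pseudomonas aeruginosa culture filtrate used as stimulus; plate controls were PAF-stimulated DMSO wells for no effect and unstimulated DMSO wells for full effect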
HIF-2a inh: HIF-2a reporter inhibitors, primary screen, luminescence, 786-0 RCC cells | 786-0 RCC cells HIF-2a reporter, luciferase luminescence, overnight | inhibition, % at 18.8 µM | hit rate 0.72% among 360,000 | AID 624352, 2012;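 active = inhibition of the luminescence signal of 40% or more relative to plate controls, in a single-dose primary screen at 18.75 µM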
LMP1 NFkB inh: EBV LMP1-driven NF-kappaB luciferase reporter inhibitors, primary screen, cell-based, luminescence, single point. hit rate 0.69% among 350,000. AID 504558, 2011. inhibition, % at 12.5 µM. LMP1-induced NF-kappaB luciferase reporter cells; in the data active = inhibition above about 41%;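 also: 0% = neutral control wells and 100% = reference inhibitor control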
KKLEB tox: cytotoxicity in KKLEB CF airway cells, primary screen, cytotoxicity control for CF NF-kB inhibitor project, cell-based, uHTS, fluorescence assay plates; KKLEB CF airway cells viability, ATPlite luminescence, overnight; hits give low values; cells stimulated with P. aeruginosa culture filtrate; activity change (cytotoxicity), % at 5 µM; hit rate 0.36% among 360,000;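 active = corrected activity change at or below -50% at 5 µM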
Active calls of the source: *; ? = inconclusive; · = not tested or not shown; ! = a repeat was not active.

SMILES	Peg3 prom inh	Shn3 3UTR inh	CF NFkB inh	HIF-2a inh	LMP1 NFkB inh	KKLEB tox
CCN1/C(=C/c2ccc3cc(C)ccc3[n+]2C)Sc2ccc3sccc3c21	111*	91*	-66	42*	23	-4
O=c1[nH]c(=O)n([C@H]2C[C@H](O)[C@@H](CO)O2)cc1F	35	76	0	-3	50*	-32
CC(C)c1cc(C(C)C)c(S(=O)(=O)NC(c2ccccn2)C23CC2C3)c(C(C)C)c1 (centres undefined)	·	·	·	9	·	·
CC(C)(C)c1ccc(C(=O)Nc2nnc(SCC(=O)NCC3CCCO3)s2)cc1 (centres undefined)	-41	-18	-2	-1	49*	-62*
O=C1/C(=C/c2ccncc2)CCC/C1=C\c1ccncc1	101*	72	86*	93*	85*	-36
O=C(NCc1ccco1)C1CC(=O)N(c2ccc(Cl)cc2)C1 (centres undefined)	5	13	5	15	-4	9
Clc1cc2cccnc2c2ncccc12	50	85	-36	-6	25	-12
COC(=O)c1c(NC(=O)c2ccccc2)sc2c1CC(C)(C)NC2(C)C	7	-4	13	-12	-3	-15
Cc1cc(C(=O)Nc2cc(C)n(Cc3ccc(Cl)cc3)n2)no1	-11	-15	-15	-39	7	7
O=C(Cc1csc(Nc2nc(=S)[nH]c3ccccc23)n1)NCc1ccc(Cl)cc1	31	10	19	-5	-7	-41
CNc1ncnc2c1ncn2[C@H]1CN(C2CCCC2)C[C@@H](CO)O1	2	-2	-11	8	·	8
CC(=O)NC(c1cc(F)c2cccnc2c1O)C1CC1 (centres undefined)	19	47	-26	9	16	12
Clc1cccc(CN2CCCCCC2)c1	10	5	-19	7	80*	7
Cc1ccc(S(=O)(=O)N(C)C)cc1NC(=O)COc1ccccc1C(=O)Nc1ccccc1	60*	49	15	13	2	-17
CCOc1ccc(NC(=O)c2cnsn2)cc1	-29	10	-12	-28	56*	3
Cc1ccc(NC2=Nc3ccccc3N3C2=Nc2c(c(C)nn2-c2ccccc2)C3c2ccc(O)c(O)c2)cc1 (centres undefined)	88*	34	-36	15	-35	16
O=C(Nc1cccc(-c2ccc(N3CCCCC3)nn2)c1)c1ccc(Br)o1	-98	-35	12	-168	-5	-40
CCCCCCCCCCCCCCCC[N+](C)(C)CCN(Cc1ccc(OC)cc1)c1ncccn1	105*	77	7	86*	-9	18
CCN1CCN(S(=O)(=O)c2cc(OC)c(Cl)cc2OC)CC1	-3	-8	20	0	-9	-1
CC(C)CNS(=O)(=O)c1ccc(CCC(=O)O)cc1	-1	-13	2	16	-9	1
CC(C)(C)OC(=O)NCCCCCNC(=O)c1[nH]cnc1C(=O)N[C@@H](CCCCNC(=O)OC(C)(C)C)C(=O)OC(C)(C)C	11	14	-6	9	-2	-1
Cc1cc(C(=O)COc2cccnc2[N+](=O)[O-])c(C)n1-c1ccccc1	73*	90*	9	74*	?	0
CCC(C)c1ccc(NC(=O)c2ccco2)cc1 (centres undefined)	-58	7	3	-36	12	-31
Nc1nc(N)c2cc(CNc3ccc(Cl)c(Cl)c3)ccc2n1	110*	?	45	10	3	-26
C/C(=N\NC(=O)c1cc(C)nc2ccccc12)c1ccncc1	0	6	-8	12	-1	4
CC(C)(C)c1ccc(C(=O)N2CCC2(C)C(=O)NCc2cccc3ccccc23)cc1 (centres undefined)	21	45	-23	10	·	-4
